Reference: PubChem BioAssay
Active and inactive are the calls of the source. Unless noted, the rule behind the calls is not given here.

Legend:
[1] = compound effects on lung adenocarcinoma cell viability – A549, calcein-AM fluorescence, 48 h, basal, profiling panel (AID 1162); conditions: higher = more signal; note: test concentration not given here
[2] = compound effects on differentiated 3T3-L1 adipocyte viability – cell-based, 3T3-L1 adipocytes, calcein-AM fluorescence, 48 h, basal, profiling panel (AID 1163); conditions: 3T3-L1 adipocytes viability, higher = more signal; note: test concentration not given here
[3] = compound effects on hepatocellular carcinoma cell viability – HepG2, calcein-AM fluorescence, 48 h, basal, profiling panel (AID 1164); conditions: higher = more signal; note: test concentration not given here
[4] = compound effects on multiple myeloma cell viability – MM1S, calcein-AM fluorescence, 48 h, basal, profiling panel (AID 1165); conditions: higher = more signal; note: test concentration not given here
[5] = calcein-AM signal in unstimulated myeloma cells – cell-based, calcein-AM fluorescence, 48 h, PK04 Diversity Set, profiling panel (AID 1166); conditions: RPMI8226 myeloma viability, higher = more signal;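 note: cells grown under basal conditions without added stimulus; test concentration not given here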
[6] = JC-1 mitochondrial signal, unstimulated HepG2 cells – cell-based, JC-1 fluorescence, 24 h, 100 nL compound, profiling panel (AID 1167); conditions: HepG2 mitochondrial potential, higher = more signal; note: test concentration not given here
[7] = JC-1 mitochondrial signal, unstimulated adipocytes – cell-based, JC-1 fluorescence, 3T3-L1 adipocytes, 24 h, 100 nL compound, profiling panel (AID 1168); conditions: JC-1 mitochondrial fluorescence, higher = more signal, called active from +8 up or from −8 down; note: test concentration not given here
[8] = JC-1 mitochondrial signal, unstimulated myeloma cells – cell-based, JC-1 fluorescence, RPMI8226, 24 h, 100 nL compound, profiling panel (AID 1169); conditions: JC-1 mitochondrial potential fluorescence, higher = more signal; note: test concentration not given here
[9] = JC-1 mitochondrial signal, unstimulated MM1S myeloma – cell-based, JC-1 fluorescence, 24 h, 100 nL compound, profiling panel (AID 1170); conditions: MM1S mitochondrial potential, higher = more signal; note: test concentration not given here
[10] = resazurin metabolic signal in A549 cells – cell-based, resazurin fluorescence, 24 h, PK04 Diversity Set, profiling panel (AID 1171); conditions: A549 viability, higher = more signal, called active from +8 up or from −8 down; note: test concentration not given here
[11] = resazurin metabolic signal in HepG2 cells – cell-based, resazurin fluorescence, 24 h, PK04 Diversity Set, profiling panel (AID 1172); conditions: HepG2 viability, higher = more signal; note: test concentration not given here
[12] = budding yeast growth changes without added modifier – OD600, strain BY4716, 24 h, basal condition, primary screen (AID 1173); conditions: S. cerevisiae BY4716 growth, OD600, 24 h; higher = more signal, called active from +8 up or from −8 down
[13] = viability profiling in MM1S myeloma cells – cell-based, resazurin fluorescence, basal, 24 h, PK04 Diversity Set, profiling panel (AID 1174); conditions: higher = more signal, called active from +8 up or from −8 down; note: test concentration not given here
[14] = target: Dihydroorotate dehydrogenase (quinone), mitochondrial (Plasmodium falciparum (isolate 3D7)) (UniProt Q08210); experiment: inhibition of P. falciparum DHODH – biochemical, C-terminal His tag, absorbance 600 nm, primary screen (AID 1175); conditions: PfDHODH enzyme, DCIP absorbance 600 nm; higher = more signal, called active from +8 up or from −8 down;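 note: recombinant parasite enzyme with a five histidine tag at its C terminus; test concentration not given here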
[15] = inhibition of PAO1 biofilm formation – strain PAO1, LB-PBS medium, absorbance 600 nm, primary screen (AID 1176); note: test concentration not given here; conditions: P. aeruginosa PAO1 growth/biofilm, A600, 12 h; higher = more signal
[16] = growth modulation of vineyard yeast isolate – strain RM11-1a, OD600, basal, 24 h, primary screen (AID 1177);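 note: cultures grown under basal conditions with no added stressor; test concentration not given here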; conditions: S. cerevisiae RM11-1a growth, OD600, 24 h; higher = more signal, called active from +8 up or from −8 down
[17] = growth of efflux-deficient E. coli DRC39 – strain DRC39, OD650, 24 h, E. coli filamentation inducers, primary screen (AID 1178);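 note: growth measured as culture turbidity by optical density at 650 nm; test concentration not given here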; conditions: E. coli DRC39 acrAB, higher = more signal, called active from +8 up or from −8 down
[18] = growth of efflux-deficient E. coli DRC39 – strain DRC39, OD650, 48 h, E. coli filamentation inducers, primary screen (AID 1179);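 note: screen aims at cell division blockers that make cells filament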; conditions: E. coli DRC39 delta-acrAB growth, higher = more signal, called active from +8 up or from −8 down
[19] = viability profiling in RPMI8226 myeloma cells – cell-based, resazurin fluorescence, basal, 24 h, PK04 Diversity Set, profiling panel (AID 1180); conditions: higher = more signal;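 note: RPMI8826 multiple myeloma cell line at 5000 cells per well; test concentration not given here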
[20] = target: E3 ubiquitin-protein ligase XIAP (Homo sapiens) (UniProt P98170); experiment: small molecules binding XIAP protein – biophysical, small-molecule microarray, fluorescence 635 nm, primary screen (AID 1181); conditions: higher = more signal;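 note: score merges 667 nm emission and signal to noise over triplicate slides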
Chain of E3 ubiquitin-protein ligase XIAP (Homo sapiens) (P98170 whole entry, looked up): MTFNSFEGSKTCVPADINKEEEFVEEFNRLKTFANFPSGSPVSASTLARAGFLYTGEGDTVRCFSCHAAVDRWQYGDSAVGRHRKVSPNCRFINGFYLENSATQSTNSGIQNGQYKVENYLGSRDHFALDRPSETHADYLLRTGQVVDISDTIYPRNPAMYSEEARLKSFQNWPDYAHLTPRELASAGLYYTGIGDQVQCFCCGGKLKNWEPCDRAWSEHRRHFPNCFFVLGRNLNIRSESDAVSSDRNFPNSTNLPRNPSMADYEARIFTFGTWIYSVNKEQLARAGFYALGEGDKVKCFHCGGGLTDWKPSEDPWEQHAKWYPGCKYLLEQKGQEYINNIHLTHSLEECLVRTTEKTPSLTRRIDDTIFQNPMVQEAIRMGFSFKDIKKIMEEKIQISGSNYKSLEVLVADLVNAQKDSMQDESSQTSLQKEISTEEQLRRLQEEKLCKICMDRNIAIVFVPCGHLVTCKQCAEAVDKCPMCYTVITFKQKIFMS

Chain of Dihydroorotate dehydrogenase (quinone), mitochondrial (Plasmodium falciparum (isolate 3D7)) (Q08210 whole entry, looked up): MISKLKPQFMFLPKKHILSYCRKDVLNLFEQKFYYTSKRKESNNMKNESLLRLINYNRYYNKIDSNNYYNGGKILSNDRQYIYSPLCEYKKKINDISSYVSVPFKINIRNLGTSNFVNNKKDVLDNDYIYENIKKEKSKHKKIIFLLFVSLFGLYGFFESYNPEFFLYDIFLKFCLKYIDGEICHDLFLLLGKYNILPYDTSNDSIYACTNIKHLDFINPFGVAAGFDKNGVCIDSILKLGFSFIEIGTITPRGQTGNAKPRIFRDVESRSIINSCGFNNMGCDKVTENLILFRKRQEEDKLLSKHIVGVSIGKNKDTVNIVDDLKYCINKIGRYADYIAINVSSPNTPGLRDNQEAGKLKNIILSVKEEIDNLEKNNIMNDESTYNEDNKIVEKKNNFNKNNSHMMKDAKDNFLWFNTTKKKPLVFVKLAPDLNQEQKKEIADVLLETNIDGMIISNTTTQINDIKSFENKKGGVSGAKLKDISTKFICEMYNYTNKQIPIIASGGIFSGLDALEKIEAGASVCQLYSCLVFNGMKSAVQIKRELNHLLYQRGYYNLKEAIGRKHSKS

Row | SMILES | z-score [1] | z-score [2] | z-score [3] | z-score [4] | z-score [5] | z-score [6] | z-score [7] | z-score [8] | z-score [9] | z-score [10] | z-score [11] | z-score [12] | z-score [13] | composite z-score [14] | z-score [15] | z-score [16] | z-score [17] | z-score [18] | z-score [19] | composite z-score [20]
1 | Cn1c(=O)n2n(c1=O)[C@H]1[C@H](O)[C@@H]3O[C@@H]3C(=O)[C@H]1CC2 | 0.365 | -0.137 | 0.902 | -0.382 | 0.308 | 0.45 | 0.194 (inactive) | 0.731 | 0.0623 | -0.495 (inactive) | -0.12 | 0.243 (inactive) | -0.871 (inactive) | 0.438 (inactive) | -0.343 (inactive) | 0.723 (inactive) | 0.463 (inactive) | 0.166 (inactive) | -0.52 | 0.0799
2 | COC(=O)CC=C[C@@H](C)[C@@H](C=NO[C@H](C)c1cn([C@H](CO)Cc2ccccc2)nn1)NS(=O)(=O)c1ccc(C)cc1 | -0.775 | -0.0125 | -0.647 | -0.0023 | -0.254 | -0.416 | -2.46 (inactive) | 0.696 | 0.571 | -0.102 (inactive) | -0.891 | -1.17 (inactive) | -0.81 (inactive) | 0.0463 (inactive) | 0.0282 (inactive) | -0.476 (inactive) | 0.0146 (inactive) | -0.0853 (inactive) | 0.108 | -0.206
3 | CO[C@@H]1COC(=O)[C@@H]2CCCN2C(=O)[C@@H](C)COC(=O)CC=C[C@H]1C | -1.06 | -0.11 | -0.321 | 0.0099 | -0.748 | -0.2 | -1.49 (inactive) | -0.0504 | -0.684 | 0.948 (inactive) | 1.09 | 0.755 (inactive) | 0.468 (inactive) | -0.385 (inactive) | -0.749 (inactive) | 0.0994 (inactive) | 0.207 (inactive) | -0.179 (inactive) | 0.189 | -0.273
4 | CCOC(=O)[C@H](Cc1ccccc1)NC(=O)CCC1CC(OC(=O)NCc2ccc3c(c2)OCO3)CC2(CCCC(COC(=O)NCCc3ccccc3OC)O2)O1 (stereo not given in full) | -1.24 | -0.399 | -0.519 | -0.271 | -0.502 | -0.778 | -0.877 (inactive) | 0.444 | 0.00939 | 0.124 (inactive) | -0.23 | 0.911 (inactive) | -0.32 (inactive) | 0.0964 (inactive) | 0.426 (inactive) | 0.824 (inactive) | -0.0754 (inactive) | -0.731 (inactive) | 0.0481 | -0.024
5 | O=C1[C@H]2[C@H]3[C@H](O)[C@H](O)CC(=NO[C@@H]4O[C@H](CO)[C@@H](O)[C@H](O)[C@H]4O)[C@H]3CC[C@H]2C(=O)N1c1cccc(Oc2ccccc2)c1 | -0.0287 | -0.171 | -0.733 | 0.411 | -0.782 | 0.629 | -0.235 (inactive) | 0.142 | -0.827 | 1.08 (inactive) | 0.648 | 0.439 (inactive) | -0.0137 (inactive) | 0.0087 (inactive) | -0.708 (inactive) | -0.929 (inactive) | -0.0313 (inactive) | -0.49 (inactive) | 0.394 | -0.0773
6 | COc1ccc(O[C@H]2C=C[C@@H](c3ccccc3)O[C@@H]2CON=C2[C@H]3CCn4c(=O)n(-c5ccccc5)c(=O)n4[C@H]3[C@H](O)[C@@H]3O[C@H]23)cc1 | 0.455 | -0.669 | -0.0924 | -2.98 | -1.37 | -0.0967 | 0.112 (inactive) | -0.921 | -0.429 | -1.55 (inactive) | -1.63 | 0.422 (inactive) | -2.53 (inactive) | -0.268 (inactive) | -0.0417 (inactive) | 0.0056 (inactive) | 0.694 (inactive) | 0.731 (inactive) | -1.92 | -0.403
7 | Cc1ccc(S(=O)(=O)OC[C@H]2CN3[C@H](c4ccc(Br)cc4)[C@@H](C)CC[C@H]3C(=O)O2)cc1 | 0.602 | -0.744 | 0.62 | -0.0638 | -0.75 | 0.914 | 0.555 (inactive) | -0.103 | 0.222 | 0.683 (inactive) | 0.794 | -9.35 (active) | 0.648 (inactive) | -0.303 (inactive) | 1.29 (inactive) | -1.42 (inactive) | 1.31 (inactive) | 0.618 (inactive) | 0.521 | 0.201
8 | COc1ccc(O[C@H]2C=C[C@@H](c3ccccc3)O[C@@H]2COC(=O)CCC(C)=NO[C@@H]2O[C@H](COC(C)=O)[C@@H](OC(C)=O)[C@H](OC(C)=O)[C@H]2OC(C)=O)cc1 | -0.502 | 0.0711 | -0.574 | -0.794 | -0.433 | -1.05 | -0.882 (inactive) | 0.722 | -0.375 | 0.363 (inactive) | 0.0729 | 1.64 (inactive) | -0.169 (inactive) | 0.671 (inactive) | -0.585 (inactive) | 1.37 (inactive) | 0.486 (inactive) | 0.167 (inactive) | 0.111 | 0.461
9 | CO[C@@H]1COC(=O)[C@@H](C)NC(=O)CC=C[C@@H](C)[C@H](NS(=O)(=O)c2ccc(C)cc2)COC(=O)[C@H](C)NC(=O)CC=C[C@H]1C | 0.458 | 0.177 | 0.196 | -0.0848 | -0.036 | -0.125 | -0.172 (inactive) | 0.51 | 0.468 | 1.33 (inactive) | 0.63 | -0.673 (inactive) | 0.416 (inactive) | 0.0059 (inactive) | -0.212 (inactive) | -0.489 (inactive) | 1.39 (inactive) | 0.428 (inactive) | 1.08 | -0.202
